High-throughput results (PubChem BioAssay)
Sampled rows, rich in hits. Any-hit rate of the full collection: about 10%.
BAZ2B inh: qHTS Assay for Inhibitors of BAZ2B; Bromodomain adjacent to zinc finger domain protein 2B (Homo sapiens), Q9UIF8; AlphaScreen BAZ2B-H3K14Ac peptide displacement; Potency, µM (doses to about 114 µM), without a hit: top-dose activity change, negative = inhibition, usual class: inhibitors; actives 4.4% (n = 360,000); AID 504333, 2011; note: potency is the fitted concentration of half-maximal effect; % is set by controls: 0 for no effect and ±100 for the full control effect; nearly all actives have a fitted effect of over 60% in size
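AlphaScreen luminescence quantifies BAZ2B engagement of H3K14Ac peptide; the protein and biotinylated peptide are both at 50 nM final, buffer PBS pH 7.4 with 0.01% Tween-20, all steps at room temperature.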
G9a inh: qHTS Assay for Inhibitors of Histone Lysine Methyltransferase G9a. actives 8.8% (n = 350,000). AID 504332, 2011. Potency, µM (titrated, usually from 102 µM), inactives show top-dose activity, negative = inhibition, most hits filed as inhibitors. G9a H3K9 monomethylation, AlphaScreen, 2 h; note: potency is the fitted concentration of half-maximal effect; % is set by controls: 0 for no effect and ±100 for the full control effect; nearly all actives have a fitted effect of over 75% in size
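Readings reflect AlphaScreen signal from monomethyl-H3K9 antibody detection. HMT at 20 nM; substrate b-H3K9 500 nM; cofactor SAM 20 uM; 2 h RT reaction; compounds tested as titrations in qHTS with 15 min preincubation.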
JMJD2A Tudor: qHTS Assay for Inhibitors of JMJD2A-Tudor Domain. Lysine-specific demethylase 4A (Homo sapiens), O75164. AlphaScreen JMJD2A-Tudor / H3K4me3 peptide binding. Potency, µM (highest dose often 114 µM), for inactives: at the highest dose activity change, negative = inhibition, usual class: inhibitors. actives 4.4% (n = 390,000). AID 504339, 2011; note: potency is the fitted concentration of half-maximal effect; % is set by controls: 0 for no effect and ±100 for the full control effect; nearly all actives have a fitted effect of over 50% in size
Six1-Eya2 blk: qHTS Assay for Inhibitors of the Six1/Eya2 Interaction; actives 0.56% (n = 360,000); activity change, % (concentration not given with the values); AlphaScreen GST-Six1/His-Eya2 binding, biochemical; active compounds read low; Homeobox protein SIX1 (Homo sapiens) + Protein phosphatase EYA2 (Homo sapiens), …; AID 651725, 2012; in the data active = activity change below about -65%; inconclusive = mostly about -30% to -63%; note: % is set by controls: 0 for no effect and ±100 for the full control effect
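GST-Six1 + His-Eya2 (5X stock: 250/500 nM); Tris pH 8.0, 300 mM NaCl, 0.05% BSA, 0.02% Tween 20; GSH donor/Ni acceptor beads; 1 h 37 °C dark; AlphaScreen readout.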
HP1b chromo inh: HTS for Inhibitors of HP1-beta Chromodomain Interactions with Methylated Histone Tails; Potency, µM (titrated, usually from 114 µM), for the others: at the highest dose activity change, negative = inhibition, hits mostly inhibitors; Chromobox protein homolog 1 (Homo sapiens), P83916; AID 540317, 2011; actives 0.56% (n = 390,000); AlphaScreen HP1-beta / biotin-H3K9me3 peptide binding; note: potency is the fitted concentration of half-maximal effect; nearly all actives have a fitted effect of over 70% in size
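Compound inhibition of the preformed complex between 50 nM HP1-beta and 50 nM biotinylated H3K9me3 peptide was read by AlphaScreen. Buffer was PBS pH 7.4 with 0.01% Tween-20. Incubations ran 30 min at room temperature, with 10 ug/mL donor/acceptor beads.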
CtBP-E1A blk: qHTS Assay for Inhibitors of the CtBP/E1A Interaction. AlphaScreen GST-E1A/His-CtBP binding, 1536-well; active compounds read low. activity change, % (concentration not given with the values). actives 0.49% (n = 340,000); in the data active = activity change below about -65%; inconclusive = mostly about -30% to -63%; note: % is set by controls: 0 for no effect and ±100 for the full control effect
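GST-E1A and His-tagged CtBP (125 nM each as 5X stock) were preincubated with pin-transferred compound for 2 h at 37 °C in the dark, then glutathione donor and nickel acceptor beads were added for 1 h before AlphaScreen reading.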
* marks the source's active call; other numbers are inactive results; ? = inconclusive; nt = not tested or not shown; ! = a repeat was not active; [ ] = another dose, or the depositor's remark. Unless noted, calls come from the whole dose curve; as a rule, active = well fitted inhibition curve with a large enough effect; inconclusive = small, poorly fitted or top-dose-only effect; inactive = no such curve, though single readings can be large or run the other way.

SMILES | BAZ2B inh | G9a inh | JMJD2A Tudor | Six1-Eya2 blk | HP1b chromo inh | CtBP-E1A blk
C=C(C)Cn1c(-c2cccs2)n[nH]c1=S | -18% | 14µM* | 5.6µM* | -3 | -11% | 2
CCN(CC)C(=O)Oc1ccc2cc(Br)ccc2c1 | 78% | 108%[59 µM] | 96% | 17 | 172% | 13
C=CCc1c(C)nc(C)nc1N/N=C/c1ccc(N(C)C)cc1 | ? | 24%[59 µM] | 17%[11.4 µM] | -9 | 6% | -9
Nc1ccc2c3c(cccc13)CC2 | ? | 40µM* | -32% | 0 | -11% | 1
COc1cc2c(cc1OC)[C@@H]1C(=O)c3ccc4c(c3O[C@@H]1CO2)C[C@H](C(C)C)O4 | ? | nt | ? | -23 | -6% | -13
CCC1(O)C(=O)OCc2c1cc1n(c2=O)Cc2cc3cc(O)ccc3nc2-1 (stereo not drawn) | nt | nt | ? | -10 | -14% | -6
Cc1cccc(Cn2cccc(C(=O)Nc3nnc(C)s3)c2=O)c1 | -16% | ? | -7% | nt | -6% | nt
N#Cc1ccc(NC(=O)CN2CCN(C(=O)c3cccs3)CC2)cc1Cl | -7% | 40µM* | -9% | -7 | 29% | 2
COc1ccc(C2C(C(=O)N3CCC4(CC3)OCCO4)CC(=O)N2c2ccc(OC)cc2)cc1 (stereo not drawn) | 8% | ? | -7% | 0 | 66% | 0
C[C@H](N)Cc1cccc(C(F)(F)F)c1 | nt | 30µM* | nt | nt | nt | nt
COc1ccc(C)cc1NC(=O)c1cccn(Cc2cccc([N+](=O)[O-])c2)c1=O | -11% | -22%[59 µM] | -13% | nt | 36% | nt
CCOc1ccc(CN(CCc2ccc3c(c2)OCO3)Cc2ccc(CC)cc2)cc1 | 71µM* | ? | 22µM* | nt | -21% | nt
O[C@@H]1CCCN2C[C@@H](O)[C@@H](O)C12 (stereo partly drawn) | nt | 39%[59 µM] | nt | nt | nt | nt
CC(C)=CC1C(C(=O)OCc2coc(Cc3ccccc3)c2)C1(C)C (stereo not drawn) | nt | 17%[12.7 µM] | nt | nt | nt | nt
COc1cccc(N2CCN(C(=O)C3CCCN(S(=O)(=O)c4ccc5c(c4)oc(=O)n5C)C3)CC2)c1 (stereo not drawn) | -14% | -7% | -19% | -2 | 8% | -10
COc1ccc(CCNC(=O)c2ccc3c(c2)N=C(C)c2cc(C)ccc2S3)cc1OC | -31% | -50%[59 µM] | ? | nt | -4% | nt
Cc1cccc(N=C2c3cc([N+](=O)[O-])ccc3-c3c2cc([N+](=O)[O-])cc3[N+](=O)[O-])c1 | nt | nt | 3.5µM* | ? | 2.8µM* | ?
CCCOC(=O)Nc1ccc([As](=O)(O)O)cc1NC(=O)OCCC | -7% | 39%[0.501 µM] | 6% | 25 | 43% | -7
CCN1C(=O)C(=C/C=C/c2ccco2)C(=O)N(CC)C1=S | 45µM* | 13µM* | 50µM* | ? | ? | 3
Cc1ccc(S(=O)(=O)N2CCCCC2)cc1NC(=O)CN1CC=C(c2ccccc2)CC1 | -5% | -11%[59 µM] | -31% | -11 | 4% | -4
CCCC1(CCO)C(=O)NC(=S)NC1=O | nt | nt | 20µM* | 4 | 22% | -1
COc1cc(C(=O)Nc2ccc(Br)cc2C(=O)c2ccccc2Cl)cc(OC)c1OC | 2% | -7%[59 µM] | -20% | -11 | 11% | 1
Brc1ccc2[nH]cc(/C=N/N3CCCCC3)c2c1 | 45µM* | ? | 50µM* | -19 | ? | -8
O=C1OC(c2ccc(Br)cc2)=N/C1=C\N1CC2CC(C1)c1cccc(=O)n1C2 (stereo not drawn) | ? | -20% | ? | -8 | 1% | nt
Cc1cc(C(=O)Cn2nnc(-c3ccc(Cl)cc3)n2)c(C)n1-c1ccccc1 | -33% | 5%[59 µM] | -12% | -11 | 21% | -20
SMILES | BAZ2B inh | G9a inh | JMJD2A Tudor | Six1-Eya2 blk | HP1b chromo inh | CtBP-E1A blk
CCCCC1(CCO)C(=O)NC(=S)NC1=O | nt | nt | -12% | 10 | 2% | 7
COc1cc2c(cc1OC)C1C(=O)c3ccc4c(c3OC1CO2)CC(C(C)C)O4 (stereo not drawn) | nt | nt | 45µM* | ? | -28%[57 µM] | ?
CCN1C(=O)C(=C2C=C(C)N(Cc3ccco3)C(C)=C2)C(=O)N(CC)C1=S | 32% | 53% | 20% | 15 | 77% | 11
COc1ccc(OC)c(C2=NOC(C(=O)N3CCC4(CC3)OCCO4)C2)c1 (stereo not drawn) | 7% | -2%[12.7 µM] | 25µM* | 2 | -1% | 2
COc1ccc(/C=C2/C(=O)N(Cc3ccco3)C(=O)N(C(C)C)C2=O)cc1 | -35% | ? | -31% | 0 | -2% | nt
ClC1=C(Cl)C2(Cl)C3C4CC(C5OC45)C3C1(Cl)C2(Cl)Cl (stereo not drawn) | nt | -1%[12.7 µM] | nt | nt | nt | nt
CC[C@H](C)/C=C(C)/C=C/C1=CC2=C(Cl)C(=O)[C@](C)(OC(C)=O)C(=O)C2=CO1 | nt | nt | 79µM* | -11 | ? | 3
COc1ccc(NC(=O)CSc2oc(-c3cccs3)nc2S(=O)(=O)c2ccccc2)c(OC)c1 | -19% | ? | ? | nt | ? | nt
Clc1ccccc1CN1CCN(c2ccccc2)CC1 | 50µM* | ? | 3.5µM* | -12 | ? | 1
COCCN1C(=NCCCOC(C)C)N[C@@H](c2ccccc2)C(C(=O)OC)=C1C | 7% | nt | ? | 14 | 29% | -17
CC[C@H](C)[C@H](NC(=O)[C@H](CCCN=C(N)N)NC(=O)[C@H](CCCN=C(N)N)NC(=O)[C@H](CC(C)C)NC(=O)[C@H](Cc1ccccc1)NC(=O)CNC(=O)CNC(=O)[C@@H](N)Cc1ccc(O)cc1)C(=O)O | nt | 41%[59 µM] | nt | nt | nt | nt
C=CCN1CC[C@]23c4c5ccc(O)c4OC2[C@H](O)CC[C@@]3(O)[C@H]1C5 (stereo partly drawn) | nt | nt | -12% | 1 | 17% | 3
CCOc1ccc(N2C(=O)NC(=O)/C(=C\c3cc(OC)c(OC)cc3[N+](=O)[O-])C2=O)cc1 | ? | 18µM* | ? | -12 | -17% | -5
CN(C)C(=O)Oc1cc(OC(=O)N(C)C)cc([C@@H](O)CNC(C)(C)C)c1 | nt | 26%[21.5 µM] | nt | nt | nt | nt
CN(c1ccccc1N(C)S(=O)(=O)c1ccccc1)S(=O)(=O)c1ccccc1 | nt | nt | -15% | 2 | 57% | 5
COc1ccc(NC(=S)NC(NC(=O)CF)C(Cl)(Cl)Cl)c([N+](=O)[O-])c1 (stereo not drawn) | ? | 10µM* | 3% | -23 | 15% | 7
COc1cc(C2c3cc4c(cc3C(O)C3COC(=O)C23)OCO4)cc(OC)c1O (stereo not drawn) | nt | -32%[2.33 µM] | nt | nt | nt | nt
C[Se]C[C@@H](N)C(=O)O | ? | 4µM* | 20µM* | -4 | -4% | 4
Clc1ccccc1CN1CCN(c2cccc3[nH]ccc23)CC1 | 40µM* | 28µM* | ? | -20 | ? | -11
COc1ccccc1CN1CCNCC1 | nt | nt | nt | 1 | nt | -2
